Reference: PubChem BioAssay (NCI)
About 83,000 compounds went through this panel and 20% of them were active in at least one assay; those are over-represented in the sample as a whole.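 Percent growth is the endpoint: 0 to 100 indicates growth inhibition (40 means 60% inhibition), 0 means no net growth, and negative values indicate cell death.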 Values without a mark were called inactive. Calls of active or inactive are those of the source. How the source made its calls: active means growth percent below 10; inactive means the rest.

Legend:
Experiment in all cases: NCI-60 one-dose screen, 48 h (100 = growth as untreated, 0 = no growth, -100 = all killed)
Conditions in all cases: 10 µM unless noted
[1] = tested on: NCI-H23 lung
[2] = tested on: NCI-H226 lung
[3] = tested on: NCI-H322M lung
[4] = tested on: HOP-62 NSCLC
[5] = tested on: NCI-H460 lung
[6] = tested on: HOP-92 NSCLC
[7] = tested on: NCI-H522 lung
[8] = tested on: A549/ATCC NSCLC
[9] = tested on: COLO 205 colon
[10] = tested on: DU-145 prostate
[11] = tested on: K-562 leukemia
[12] = tested on: MALME-3M melanoma
[13] = tested on: MDA-MB-231 breast
[14] = tested on: SF-268 CNS
[15] = tested on: SF-539 CNS
[16] = tested on: UACC-257 melanoma
[17] = tested on: M14 melanoma
[18] = tested on: 786-0 renal
[19] = tested on: RXF 393 renal
[20] = tested on: SF-295 CNS

Compound CCCCn1c(-c2ccc(F)cc2)nc2cc(OC)c(OC)cc2c1=O has a growth [1] of 101%, a growth [2] of 93.8% and a growth [3] of 78%. For the same compound, the growth [4] was -11.2% (active), the growth [5] was 112% and the growth [6] was 66.1%. The growth [7] was 93.7%, the growth [8] was 19.7% and the growth [9] was 121%. For the same compound, the growth [10] was 111%, the growth [11] was 85.5% and the growth [12] was 71.8%. For the same compound, the growth [13] was 87.1%, the growth [14] was 101% and the growth [15] was 101%. For the same compound, the growth [16] was -32.2% (active) and the growth [17] was 127%.
With COc1cccc(/C=N/N=C(N)N)c1 the growth [1] was 103%, the growth [2] was 98.3% and the growth [3] was 114%. For the same compound, the growth [4] was 104%, the growth [5] was 111% and the growth [6] was 91.1%. It also gave a growth [8] of 102%, a growth [18] of 117% and a growth [9] of 109%. The growth [10] was 102%, the growth [11] was 94.5% and the growth [12] was 111%. The growth [13] was 91.4%, the growth [19] was 106% and the growth [14] was 101%. The growth [15] was 84.5%, the growth [16] was 97.1% and the growth [17] was 93.8%.
CCN1CCN(Cc2ccc(NC(=O)c3nc4ccc5[nH]ncc5c4c4c3CCCC4)cc2C(F)(F)F)CC1 was tested, and the growth [1] was 74.6%, the growth [2] was 60.3% and the growth [3] was 2.39% (active). The growth [4] was -29.8% (active), the growth [5] was -73.4% (active) and the growth [6] was 44.9%. For the same compound, the growth [8] was 6.07% (active), the growth [18] was -88.6% (active) and the growth [9] was -76.7% (active). For the same compound, the growth [10] was -57.8% (active), the growth [11] was -44.5% (active) and the growth [12] was -79.3% (active). For the same compound, the growth [13] was -72.1% (active), the growth [19] was -87.4% (active) and the growth [14] was 27.4%. The growth [20] was -54.2% (active), the growth [15] was -93.7% (active) and the growth [16] was -63.9% (active). For the same compound, the growth [17] was -75.4% (active).
COc1cc(C2Nc3ccccc3S2)cc(CN2CCOCC2)c1O (configuration not stated) gave a growth [1] of 78.8%, a growth [2] of 92.3% and a growth [3] of 116%. For the same compound, the growth [4] was 86.1%, the growth [5] was 52.7% and the growth [6] was 103%. It also gave a growth [8] of 73.6%, a growth [18] of 104% and a growth [9] of 89.6%. It also gave a growth [10] of 101%, a growth [11] of 46.9% and a growth [12] of 66.7%. The growth [13] was 63.6%, the growth [19] was 78.5% and the growth [14] was 91.1%. It also gave a growth [15] of 82.3%, a growth [16] of 78.2% and a growth [17] of 55.5%.
